Source: PubChem BioAssay AID1851 (National Center for Advancing Translational Sciences (NCATS), 2009)
Out of some 16,000 compounds screened, about 5,800 (36%) were called active. Inconclusive results (about 23%) are left out. Calls follow the shape of the dose curve; as a rule, active = well fitted curve in the direction sought with a large enough effect; inconclusive = small, poorly fitted or top-dose-only effect, or effect the other way; inactive = no such curve, though single readings can be large or run the other way. This is one part of the list.

These molecules were tested against Cytochrome P450 2C19 (Homo sapiens) (UniProt P33261) (assay: Cytochrome panel assay with activity outcomes). Conditions: recombinant CYP, pro-luciferin dealkylation, luminescence, p450-cyp2c19; series mostly up to 57.1 µM.
Cytochrome P450 2C19 (Homo sapiens), sequence (P33261 whole entry, looked up): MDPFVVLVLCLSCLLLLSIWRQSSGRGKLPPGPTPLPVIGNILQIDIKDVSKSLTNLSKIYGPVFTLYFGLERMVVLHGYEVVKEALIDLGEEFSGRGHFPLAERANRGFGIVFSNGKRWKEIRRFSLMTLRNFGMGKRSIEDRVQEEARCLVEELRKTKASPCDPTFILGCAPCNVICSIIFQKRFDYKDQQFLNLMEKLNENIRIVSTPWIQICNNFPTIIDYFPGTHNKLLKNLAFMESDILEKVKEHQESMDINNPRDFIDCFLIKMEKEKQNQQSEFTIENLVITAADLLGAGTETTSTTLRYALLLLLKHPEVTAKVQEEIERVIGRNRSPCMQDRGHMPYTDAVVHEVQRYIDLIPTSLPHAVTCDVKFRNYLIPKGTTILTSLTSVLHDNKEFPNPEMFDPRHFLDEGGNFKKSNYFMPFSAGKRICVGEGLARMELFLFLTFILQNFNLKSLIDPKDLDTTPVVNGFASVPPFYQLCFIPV
% is scaled to controls: 0 for no effect and ±100 for the full control effect.

Row | SMILES | AC50 | activity, negative = inhibition
1 | O=C1c2ccccc2C(=O)N1CC(=O)N1c2ccccc2CCc2ccccc21 | 1.41 µM (active) | 
2 | Cc1cccc(C)c1OC[C@@H](N)C(C)C | inactive | 
3 | COc1cc(/C=N/O)cc(Br)c1OCc1cccc(Cl)c1 | 2 µM (active) | 
4 | CCCCn1nc2cc(C(=O)NCCCCc3ccccc3)ccc2c1OCC | 22.4 µM (active) | 
5 | Cc1cc(Cl)ccc1Oc1ncnc2oc(-c3ccccc3)cc12 | 1.12 µM (active) | 
6 | COc1cccc2c1C(=O)c1c(O)c3c(c(O)c1C2=O)C[C@](O)(C(=O)CO)C[C@H]3O[C@@H]1C[C@H](N)[C@H](O)[C@H](C)O1 | inactive | 
7 | N=c1nc(N2CCCCC2)cc(N)n1O | inactive | 
8 | CCOc1ccc(-c2nn(-c3ccccc3)cc2/C=C2\SC(N)=NC2=O)cc1C | 11.2 µM (active) | 
9 | COc1ccc2c(c1)-c1c(sn(-c3ccc(OC)c(OC)c3)c1=S)C(C)(C)N2 | 6.31 µM (active) | 
10 | Cn1c(=S)c2[nH]c(SCc3cccnc3)nc2n(C)c1=O |  | 23.1% [at 11.4 µM] (inactive)
11 | COc1ccc(-n2c(=O)c(-c3ccccc3)nc3cnc(N4CCNCC4)nc32)cc1 | inactive | 
12 | C[N+](C)(C)CC(=O)O | inactive | 
13 | CCOc1ccc(NC(=O)c2ccc(Br)o2)c([N+](=O)[O-])c1 | inactive | 
14 | Clc1cccc(Cl)c1CSc1nnc(/C=C/c2ccccc2)o1 | 10 µM (active) | 
15 | NC(=O)c1ccc[n+](CC(=O)OCCC23CC4CC(CC(C4)C2)C3)c1 | inactive | 
16 | CCCc1nnc(SCC(=O)N2C(C)CCCC2C)n1CCCOC (stereo not drawn) | 28.2 µM (active) | 
17 | CCOC(=O)C1CCCN(C(=O)CCCOc2cc(=O)n(C)c3ccccc23)C1 (stereo not drawn) | 6.31 µM (active) | 
18 | NC(N)=Nc1nc2ccc([N+](=O)[O-])cc2[nH]1 |  | -5.76% [at 11.4 µM] (inactive)
19 | O=C(Nc1cccc(F)c1)N1CC2(CCN(C(=O)c3cc(C(F)(F)F)cc(C(F)(F)F)c3)CC2)C1 | inactive | 
20 | CC1=NS(=O)(=O)c2cc(Cl)ccc2N1 | inactive | 
21 | Cn1c(=O)c(-c2ccc(Cl)cc2)nc2cnc(Oc3cccc(Cl)c3)nc21 | inactive | 
22 | Cc1nc2cnc(N3CCNCC3)nc2n(Cc2cccs2)c1=O | inactive | 
23 | Cc1ccc(C)c(S(=O)(=O)NC(C)C(=O)Nc2ccc(-c3nc4ccccc4s3)cc2)c1 (stereo not drawn) | inactive | 

Row | SMILES | AC50 | activity, negative = inhibition
24 | Cc1sc(NC(=O)c2ccco2)c(C(c2ccncc2)N2CCOCC2)c1C (stereo not drawn) | 10 µM (active) | 
25 | COc1cccc(C=NC=Nc2cccc(OC)c2)c1 | inactive | 
26 | CCOc1c(OC(C)=O)ccc(/C=C2\N=C(SCC)SC2=O)c1[N+](=O)[O-] | 2.82 µM (active) | 
27 | Nc1cc(=O)nc(SCC(=O)Nc2cccc3ccccc23)n1CCc1ccccc1 | 14.1 µM (active) | 
28 | CN(C)C(=O)c1ccc(-c2nccc(NCc3ccccc3)n2)cc1 | inactive | 
29 | COC(=O)N1CCC2(CC1)CCN(c1cccc(-c3ccccc3)c1)CC2 | inactive | 
30 | Cc1cc2c(cc1S(N)(=O)=O)S(=O)(=O)CCC2 | inactive | 
31 | CCCN(C/C=C\I)[C@@H]1CCc2cccc(O)c2C1 | inactive | 
32 | COc1ccccc1CN1CCC2(CC1)CCN(C(C)=O)CC2 | inactive | 
33 | CCNc1ncc2nc(-c3ccc(Cl)cc3)c(=O)n(C[C@H]3CCCO3)c2n1 | inactive | 
34 | CC(C)NC[C@@H](O)COc1ccc(CCOCC2CC2)cc1 | inactive | 
35 | O=C(c1ccc(S(=O)(=O)N2CCCCCC2)cc1)N1CCC(CN2C(=O)c3cccc4cccc(c34)C2=O)CC1 | inactive | 
36 | CNc1ccnc(-c2ccccc2CN(C)C)n1 | inactive | 
37 | COc1ccc(C(=O)Nc2ccc(NC(=O)c3ccco3)c(Cl)c2)cc1OC | inactive | 
38 | CC(C)(C)NS(=O)(=O)c1ccc(NC(=O)c2cc(-c3ccccc3)nc3ccccc23)cc1 | 2.82 µM (active) | 
39 | Cc1nc2cncnc2n(Cc2ccccc2)c1=O | 0.158 µM (active) | 
40 | O=c1c2cc(Br)ccc2[nH]c(=S)n1Cc1cccnc1 | 1.58 µM (active) | 
41 | COc1ccc(CCNC(=O)CCN2C(=O)C(C)Oc3ccc(C)cc32)cc1OC (stereo not drawn) | 20 µM (active) | 
42 | COc1ccc2[nH]cc(CCNc3cc(-c4ccoc4)ncn3)c2c1 | 5.01 µM (active) | 
43 | Cc1ccc(N2C(=O)CSC2c2cccnc2)cc1F (stereo not drawn) | 20 µM (active) | 
44 | CC1=CC=CN2CC(O)CN=C12 (stereo not drawn) | inactive | 
45 | O=C(Nc1ncc(Cc2cc(Cl)ccc2Cl)s1)c1ccc([N+](=O)[O-])cc1 | 2 µM (active) | 
46 | CC(Oc1ccc(Cl)cc1)C(=O)/C=C/N(C)C (stereo not drawn) | 7.94 µM (active) | 

Row | SMILES | AC50 | activity, negative = inhibition
47 | C=N[C@H](C(=O)N[C@@H]1C(=O)N2[C@@H]1SC(C)(C)[C@@H]2C(=O)O)c1ccccc1 | inactive | 
48 | Nc1ccc(S(=O)(=O)NC(=O)c2ccccc2)cc1 | inactive | 
49 | Cc1ccc(O)c(C(=O)c2cc(C#N)c(=O)n(-c3c(C)n(C)n(-c4ccccc4)c3=O)c2)c1 | inactive | 
50 | C[C@@H](C(=O)NCc1ccccn1)[C@H]1C[C@]1(C)[C@H](NC(=O)OCc1ccccc1)c1ccccc1 | 2 µM (active) | 
51 | COc1ccc(OC)c(NC(=O)[C@H]2CC=CC[C@H]2C(=O)O)c1 | inactive | 
52 | CC1(CC(=O)O)O[C@H]2CCCCC[C@H]2O1 (stereo partly drawn) (tested in a mixture with another compound) |  | 1.88% [at 11.4 µM] (inactive)
53 | COc1cccc(/C=N/n2c(=S)n(C)c3cc(C)c(C)cc32)c1OC | 2.24 µM (active) | 
54 | N#Cc1ccccc1-c1cncnc1NCc1cccnc1 | inactive | 
55 | CC(C)(C)NC(=S)Nc1ccc(Nc2ccccc2)cc1 | 4.47 µM (active) | 
56 | Cc1nnsc1SCC(=O)O | inactive | 
57 | COc1ccc(Oc2ncc3ncc(=O)n(CCc4ccccc4)c3n2)cc1 | inactive | 
58 | COc1cccc2c1[C@@H]1CN(CCCCn3c(=O)[nH]c4c(sc5ncc(-c6ccccc6)nc54)c3=O)C[C@H]1CO2 | inactive | 
59 | O=C(Oc1ccccc1[N+](=O)[O-])c1cccnc1 | inactive | 
60 | CCCc1cc(C(=O)Cc2nc3ccccc3s2)c(O)cc1O | 0.126 µM (active) | 
61 | CCOC(=O)c1[nH]c(C)c(C(=O)OCC(=O)N2c3ccccc3CC2C)c1C (stereo not drawn) | 11.2 µM (active) | 
62 | Cc1nc2cnc(Oc3cccc(Cl)c3)nc2n(C[C@H]2CCCO2)c1=O | inactive | 
63 | COc1cc(/C=C(\C#N)C(N)=O)cc(CSc2nc3ccccc3s2)c1O | 3.16 µM (active) | 
64 | COCC(=O)N1CCC2(CC1)CCN(c1ccccn1)CC2 | inactive | 
65 | CCOC(=O)C1=C(C)NC(C)=C(C(=O)OC)[C@H]1c1cccc([N+](=O)[O-])c1 | 0.251 µM (active) | 
66 | CC(C)n1nnnc1SCC(=O)c1ccc2c(c1)OCCO2 | 10 µM (active) | 
67 | CNc1oc(-c2cccs2)nc1C#N | inactive | 
68 | O=C(Cc1cccs1)N/N=C/C(Br)=C/c1ccccc1 | 7.08 µM (active) | 
